The source made the active and inactive calls.
Columns and labels:
[1] = optical density shifts of acrAB sulA E. coli – strain DRC41, OD650, 48 h, E. coli filamentation inducer project, primary screen (AID 1152); details: higher = more signal, called active from +8 up or from −8 down;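 further: E. coli MC1000 strain DRC41 lacking acrAB efflux pump and sulA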
[2] = probe aLefty1 binding on compound microarray – biochemical, small-molecule microarray, 635/667 nm fluorescence, primary screen (AID 1153); details: higher = more signal;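 further: score merges spot fluorescence with signal-to-noise ratio from the scanned slide images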
[3] = plasmodial surface anion channel blockers, osmotic lysis – cell-based, P. falciparum Indochina, OD700, 1 h, primary screen (AID 1154); details: P. falciparum Indochina infected RBC osmotic lysis, higher = more signal, called active from +8 up or from −8 down
[4] = plasmodial surface anion channel blockers, osmotic lysis – cell-based, P. falciparum Indochina, OD700, 2 h, primary screen (AID 1155);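 further: lysis reports solute entry through the parasite surface anion channel PSAC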; details: P. falciparum Indochina infected erythrocytes, higher = more signal, called active from +8 up or from −8 down
[5] = changes in parasitized red cell lysis, either direction – P. falciparum Indochina, OD700, 3 h, PSAC antagonist project, primary screen (AID 1156); details: P. falciparum-infected erythrocytes, osmotic lysis, higher = more signal, called active from +8 up or from −8 down
[6] = plasmodial surface anion channel blockers, osmotic lysis – cell-based, P. falciparum Indochina, OD700, 18 h, primary screen (AID 1157); details: P. falciparum Indochina infected erythrocytes, osmotic lysis OD700, 18 h; higher = more signal, called active from +8 up or from −8 down
[7] = S6 kinase pathway phospho-S6 level changes – cell-based, A549, cytoblot, luminescence, serum-stimulated, primary screen (AID 1158); details: 5 h, higher = more signal;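 further: serum-stimulated A549 lung adenocarcinoma cells; signal is phosphorylated S6 detected by cytoblot immunostaining with HRP secondary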
[8] = biological target: NADPH oxidase 2 (Homo sapiens) (UniProt P04839); assay: compounds shifting NOX2 Amplex Red fluorescence – cell-based, HEK293-NOX2, PMA-stimulated, NOX inhibitor project, primary screen (AID 1159); details: 45 min, higher = more signal, called active from +8 up or from −8 down; further: test concentration not given here
Chain of NADPH oxidase 2 (Homo sapiens) (P04839 whole entry, looked up): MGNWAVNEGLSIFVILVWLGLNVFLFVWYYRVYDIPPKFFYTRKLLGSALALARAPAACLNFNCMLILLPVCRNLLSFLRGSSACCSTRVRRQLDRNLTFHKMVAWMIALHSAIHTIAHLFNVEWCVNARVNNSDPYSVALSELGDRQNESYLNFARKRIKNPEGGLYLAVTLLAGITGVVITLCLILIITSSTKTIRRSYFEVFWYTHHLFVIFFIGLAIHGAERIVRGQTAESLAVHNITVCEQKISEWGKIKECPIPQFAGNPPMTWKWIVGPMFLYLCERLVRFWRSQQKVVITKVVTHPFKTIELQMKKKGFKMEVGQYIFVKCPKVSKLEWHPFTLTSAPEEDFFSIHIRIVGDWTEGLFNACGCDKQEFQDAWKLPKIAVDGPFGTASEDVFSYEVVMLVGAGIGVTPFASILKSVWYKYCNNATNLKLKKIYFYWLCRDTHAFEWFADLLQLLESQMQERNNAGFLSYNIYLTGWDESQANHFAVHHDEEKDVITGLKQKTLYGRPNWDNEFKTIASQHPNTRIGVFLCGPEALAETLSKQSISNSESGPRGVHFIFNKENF

[9] = biological target: NADPH oxidase 4 (Homo sapiens) (UniProt Q9NPH5); assay: compounds shifting NOX4 Amplex Red fluorescence – cell-based, HEK293-NOX4, tetracycline-induced, NOX inhibitor project, primary screen (AID 1160); details: HEK293-NOX4, Amplex Red H2O2 fluorescence, 45 min; higher = more signal, called active from +8 up or from −8 down
Chain of NADPH oxidase 4 (Homo sapiens) (Q9NPH5 whole entry, looked up): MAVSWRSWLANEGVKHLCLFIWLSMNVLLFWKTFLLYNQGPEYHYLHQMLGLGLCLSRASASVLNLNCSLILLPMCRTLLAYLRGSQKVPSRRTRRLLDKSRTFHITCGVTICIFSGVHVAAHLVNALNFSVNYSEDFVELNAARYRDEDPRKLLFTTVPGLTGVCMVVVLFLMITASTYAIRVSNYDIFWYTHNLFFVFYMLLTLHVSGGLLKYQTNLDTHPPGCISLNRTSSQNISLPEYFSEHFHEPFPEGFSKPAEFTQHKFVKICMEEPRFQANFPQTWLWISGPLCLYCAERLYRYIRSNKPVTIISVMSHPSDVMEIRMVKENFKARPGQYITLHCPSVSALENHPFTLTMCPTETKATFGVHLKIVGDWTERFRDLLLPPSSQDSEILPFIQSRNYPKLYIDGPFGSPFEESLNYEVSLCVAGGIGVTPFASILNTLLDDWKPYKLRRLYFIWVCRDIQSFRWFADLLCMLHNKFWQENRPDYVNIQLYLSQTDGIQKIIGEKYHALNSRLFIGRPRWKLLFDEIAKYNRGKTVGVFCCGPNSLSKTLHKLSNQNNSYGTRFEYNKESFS

[10] = biological target: NADPH oxidase 5 (Homo sapiens) (UniProt Q96PH1); assay: compounds shifting NOX5 Amplex Red fluorescence – cell-based, HEK293-NOX5, NOX inhibitor project, primary screen (AID 1161); details: HEK293-NOX5, ionomycin, 45 min, higher = more signal
Chain of NADPH oxidase 5 (Homo sapiens) (Q96PH1 whole entry, looked up): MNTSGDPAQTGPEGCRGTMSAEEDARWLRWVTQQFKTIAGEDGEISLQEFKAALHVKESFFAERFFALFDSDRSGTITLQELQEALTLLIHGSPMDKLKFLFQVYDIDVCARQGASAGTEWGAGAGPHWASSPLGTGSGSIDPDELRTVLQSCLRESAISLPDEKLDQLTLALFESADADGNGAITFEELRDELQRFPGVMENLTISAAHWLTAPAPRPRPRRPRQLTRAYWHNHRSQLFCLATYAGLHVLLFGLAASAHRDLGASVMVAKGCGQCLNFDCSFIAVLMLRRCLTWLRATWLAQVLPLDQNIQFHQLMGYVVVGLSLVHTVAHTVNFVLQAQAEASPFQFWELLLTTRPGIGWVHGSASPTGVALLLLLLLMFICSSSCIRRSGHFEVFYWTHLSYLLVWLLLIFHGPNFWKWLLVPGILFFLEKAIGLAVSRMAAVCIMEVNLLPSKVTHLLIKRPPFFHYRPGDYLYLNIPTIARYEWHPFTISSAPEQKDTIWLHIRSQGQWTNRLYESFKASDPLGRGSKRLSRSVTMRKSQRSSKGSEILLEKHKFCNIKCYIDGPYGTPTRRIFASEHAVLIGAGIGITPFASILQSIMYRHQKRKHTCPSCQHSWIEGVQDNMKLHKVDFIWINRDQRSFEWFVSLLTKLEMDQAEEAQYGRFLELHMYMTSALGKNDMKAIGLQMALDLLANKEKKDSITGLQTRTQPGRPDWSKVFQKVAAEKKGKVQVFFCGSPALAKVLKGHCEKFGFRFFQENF

[11] = compound effects on lung adenocarcinoma cell viability – A549, calcein-AM fluorescence, 48 h, basal, profiling panel (AID 1162); details: higher = more signal; further: test concentration not given here
[12] = compound effects on differentiated 3T3-L1 adipocyte viability – cell-based, 3T3-L1 adipocytes, calcein-AM fluorescence, 48 h, basal, profiling panel (AID 1163); details: 3T3-L1 adipocytes viability, higher = more signal; further: test concentration not given here
[13] = compound effects on hepatocellular carcinoma cell viability – HepG2, calcein-AM fluorescence, 48 h, basal, profiling panel (AID 1164); details: higher = more signal; further: test concentration not given here
[14] = compound effects on multiple myeloma cell viability – MM1S, calcein-AM fluorescence, 48 h, basal, profiling panel (AID 1165); details: higher = more signal;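 further: viability of MM1S multiple myeloma cells under basal unstimulated conditions; test concentration not given here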
[15] = calcein-AM signal in unstimulated myeloma cells – cell-based, calcein-AM fluorescence, 48 h, PK04 Diversity Set, profiling panel (AID 1166); details: RPMI8226 myeloma viability, higher = more signal;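 further: cells grown under basal conditions without added stimulus; test concentration not given here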
[16] = JC-1 mitochondrial signal, unstimulated HepG2 cells – cell-based, JC-1 fluorescence, 24 h, 100 nL compound, profiling panel (AID 1167); details: HepG2 mitochondrial potential, higher = more signal; further: test concentration not given here
[17] = JC-1 mitochondrial signal, unstimulated adipocytes – cell-based, JC-1 fluorescence, 3T3-L1 adipocytes, 24 h, 100 nL compound, profiling panel (AID 1168); details: JC-1 mitochondrial fluorescence, higher = more signal, called active from +8 up or from −8 down; further: test concentration not given here
[18] = JC-1 mitochondrial signal, unstimulated myeloma cells – cell-based, JC-1 fluorescence, RPMI8226, 24 h, 100 nL compound, profiling panel (AID 1169); details: JC-1 mitochondrial potential fluorescence, higher = more signal; further: test concentration not given here
[19] = JC-1 mitochondrial signal, unstimulated MM1S myeloma – cell-based, JC-1 fluorescence, 24 h, 100 nL compound, profiling panel (AID 1170); details: MM1S mitochondrial potential, higher = more signal; further: test concentration not given here
[20] = resazurin metabolic signal in A549 cells – cell-based, resazurin fluorescence, 24 h, PK04 Diversity Set, profiling panel (AID 1171); details: A549 viability, higher = more signal, called active from +8 up or from −8 down; further: test concentration not given here

| SMILES | z-score [1] | composite z-score [2] | z-score [3] | z-score [4] | z-score [5] | z-score [6] | z-score [7] | z-score [8] | z-score [9] | z-score [10] | z-score [11] | z-score [12] | z-score [13] | z-score [14] | z-score [15] | z-score [16] | z-score [17] | z-score [18] | z-score [19] | z-score [20] |
| --- | --- | --- | --- | --- | --- | --- | --- | --- | --- | --- | --- | --- | --- | --- | --- | --- | --- | --- | --- | --- |
| CN(C)C(=O)[C@@]1(Cc2ccccc2)COC(c2ccc(OCCCO)cc2)=N1 | 1.54 (inactive) | -0.57 | 20.9 (active) | 3.73 (inactive) | 2.46 (inactive) | 1.09 (inactive) | 0.0912 | -1.26 (inactive) | 0.108 (inactive) | -1.21 | 0.0581 | -0.538 | -0.0485 | -1.22 | 0.726 | -0.455 | -0.384 (inactive) | 0.0953 | -1.17 | -0.193 (inactive) |
| [N-]=[N+]=NCc1ccccc1C[C@]1(C(=O)N2CCOCC2)COC(c2ccc(OCCCO)cc2)=N1 | 2.57 (inactive) | 0.691 | 26.6 (active) | 15 (active) | 3.85 (inactive) | 2.64 (inactive) | 0.338 | -3.84 (inactive) | -0.698 (inactive) | -3.14 | 0.0386 | 0.926 | 0.383 | -3.46 | -2.89 | 1.72 | 0.665 (inactive) | -0.843 | -0.968 | -0.36 (inactive) |
| O=C(N1CCOCC1)[C@@]1(CCS(=O)(=O)c2ccccc2)N=C(c2ccc(OCCCO)cc2)O[C@H]1c1ccccc1 | 0.276 (inactive) | 0.446 | 30.2 (active) | 27.8 (active) | 0.265 (inactive) | 5.34 (inactive) | -0.679 | 0.386 (inactive) | 1.75 (inactive) | 1.97 | 0.723 | -0.614 | 0.491 | 0.201 | 0.614 | 0.271 | -0.277 (inactive) | -0.489 | -0.617 | -0.223 (inactive) |
| COc1cc2c(cc1OC)CN(C(=O)[C@@H]1[C@H]3C(=O)O[C@H](c4ccccc4)[C@H](c4ccccc4)N3[C@H](c3ccc(O)cc3)[C@@]13C(=O)Nc1ccc(C#CCCO)cc13)CC2 | -0.0186 (inactive) | -0.149 | 0.125 (inactive) | 0.448 (inactive) | 1.16 (inactive) | 0.165 (inactive) | -0.42 | 0.777 (inactive) | 0.152 (inactive) | 0.532 | -0.446 | -0.423 | -0.314 | -0.0118 | 0.191 | -2.29 | 0.0304 (inactive) | -0.294 | -0.492 | 0.156 (inactive) |
| CN(C)CCCNC(=O)[C@@H]1c2ccccc2C(=O)N(C2CCCCC2)[C@H]1c1ccc(CO)cc1 | 0.196 (inactive) | 0.2 | 1.1 (inactive) | -0.541 (inactive) | 1.67 (inactive) | 0.253 (inactive) | 0.189 | 0.2 (inactive) | 0.197 (inactive) | -0.301 | 0.634 | -0.318 | 0.821 | -0.592 | -0.514 | 2.43 | 0.626 (inactive) | 0.363 | -0.243 | 0.887 (inactive) |
| O=C(O)[C@H]1C[C@H]2C(=O)N[C@@H](Cc3ccccc3)C(=O)N2[C@H]1c1cccc(OCCO)c1 | 0.262 (inactive) | 0.121 | 4.38 (inactive) | 0.547 (inactive) | -2.49 (inactive) | 0.204 (inactive) | 0.146 | -3.4 (inactive) | -4.87 (inactive) | -2.33 | 1.11 | -0.218 | 0.259 | -3.41 | -0.958 | 1.64 | -0.169 (inactive) | -0.299 | -1.18 | 0.75 (inactive) |
| C=CCN1C(=O)[C@@]2(O[C@@H](CCO)[C@H]([Si](C)(C)c3ccc(OC)cc3)[C@H]2C)c2cc(N3CCOC3=O)ccc21 | 0.232 (inactive) | -0.152 | 24.6 (active) | 12.6 (active) | 0.28 (inactive) | 2.21 (inactive) | 0.309 | -2.41 (inactive) | 1.35 (inactive) | -1.52 | -2.23 | 1.33 | -4.75 | -2.77 | -4.38 | -2.9 | 1.25 (inactive) | -1.08 | -2.3 | -3.36 (inactive) |
| C[C@]1(C(=O)O)c2ccccc2C(=O)N(Cc2ccc(OC(F)(F)F)cc2)[C@H]1c1ccc(CO)cc1 | 0.026 (inactive) | 0.227 | 3.93 (inactive) | 0.789 (inactive) | 0.503 (inactive) | 0.18 (inactive) | -0.115 | 0.948 (inactive) | 0.41 (inactive) | -0.52 | 0.0055 | 0.755 | -0.167 | -0.24 | -1.48 | 0.248 | -1.18 (inactive) | -0.0611 | 0.057 | 0.244 (inactive) |
| COc1ccc([Si](C)(C)[C@H]2[C@H](CCO)O[C@@]3(C(=O)N(Cc4ccccc4)c4ccc(N5CCOC5=O)cc43)[C@@H]2C)cc1 | -0.261 (inactive) | -0.0025 | 5.86 (inactive) | 1.9 (inactive) | -0.307 (inactive) | 0.913 (inactive) | 0.577 | -1.36 (inactive) | 1.71 (inactive) | 2.27 | -0.119 | -0.325 | -2.09 | -2.13 | -3.4 | -0.203 | 0.69 (inactive) | -1.11 | -1.68 | -1.94 (inactive) |

From PubChem BioAssay
